# Where “and” joins values, the source holds several entries; their conditions need not be identical. Identical values can stand only once. Records with an inconclusive call do not appear. Calls of active or inactive are those of the source.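 How the source made its calls, unless noted: active means normalized viability below 100% at a tested concentration; inactive means the rest.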
# Columns and labels:
# [1] = growth inhibition of DIPG glioma cells, dose response, cell-based, SU-DIPG-XIII, MIPE4.0, CellTiter-Glo, qHTS (AID 1347061; cut-off not given, nearly all actives have AC50 up to about 37 µM;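 further: cells exposed to compound for 48 hours before readout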); settings: SU-DIPG-XIII viability, CellTiter-Glo ATP luminescence
# [2] = SU-DIPG-VI glioma cell viability, MIPE4.0 library, CellTiter-Glo luminescence, qHTS (AID 1347066; cut-off not given, nearly all actives have AC50 up to about 30 µM;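 further: cells exposed to compound for 48 hours before readout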); settings: CellTiter-Glo ATP luminescence
# [3] = SU-DIPG-XXV glioma cell viability, MIPE5.0 library, qHTS (AID 1347068; cut-off not given, nearly all actives have IC50 up to about 30 µM)
# [4] = sensitizers of A549 cells to miR-34 induction, primary screen, imaging, A549 dox-inducible miR-34, nuclei and caspase counts (AID 1347080;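 active means compounds whose cell count with miR-34 switched on is under 0.7 times the count with it off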); settings: A549 miR-34 inducible, Hoechst nuclei count, 48 h
# [5] = modifiers of HSF1 nuclear foci, imaging, Selleck Cancer Library (AID 1347162; in the data active means plate-normalised HSF1 focus index below about 0.46); settings: human cells, at 10 µM; SSMD: measured here: HSF1 foci SSMD mean; cell count: measured here: cell number; plate-normalised HSF1 focus index: stronger effect = lower value
# [6] = survival rescue of mitochondrial mutant cells in low glucose, primary screen, MELAS cybrids, Rieske KO mouse fibroblasts, CellTiter-Glo (AID 1508586;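 active means mean z-score across replicates of 1.96 or higher in either the MELAS or the Rieske mutant cell line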;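 further: z relative to plate mean and SD of compound and empty wells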)
# [7] = ovarian cancer cell viability with rucaparib, profiling panel, oncology-focused library, rucaparib conditional (AID 1508598); settings: patient-derived ovarian cancer cells, CellTiter-Glo viability, 144 h, stronger effect = lower value
# [8] = LFS_MB_P medulloblastoma growth inhibition, cell-based, chromothripsis tumors, cisplatin or BGB combos (AID 1671449; in the data active means inhibition above about 80%;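 further: cells exposed for 96 hours; 0% = vehicle DMSO and 100% = killing by high DMSO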); settings: LFS_MB_P medulloblastoma cells
# [9] = HDN33 neuroblastoma growth inhibition, cell-based, chromothripsis tumors, cisplatin or BGB combos (AID 1671450; in the data active means inhibition above about 80%;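 further: cells exposed to compound for four days; 0% = vehicle DMSO and 100% = cell killing by high DMSO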); settings: HDN33 neuroblastoma cells, stronger effect = higher value
# [10] = ICB984 medulloblastoma cell growth inhibition, synergistic combos for chromothripsis tumors, cisplatin or BGB combos (AID 1671451; call rule not given here;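 further: cells exposed for 96 hours before readout; 0% = vehicle DMSO and 100% = killing by high DMSO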); settings: ICB984 medulloblastoma cells, drug combinations, stronger effect = higher value
# [11] = HTB85 osteosarcoma cell growth inhibition, synergistic combos for chromothripsis tumors, BGB or cisplatin IC20 combos (AID 1671453; in the data active means inhibition above about 80%;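 further: cells exposed for 96 hours before readout; 0% = vehicle DMSO and 100% = high DMSO killing control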); settings: HTB85 osteosarcoma cells, drug combinations, stronger effect = higher value
# [12] = MDA-MB-436 breast carcinoma cell growth inhibition, synergistic combos for chromothripsis tumors, BGB or cisplatin combos (AID 1671458; call rule not given here;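 further: cells exposed for 96 hours; 0% = vehicle DMSO and 100% = killing by high DMSO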); settings: MDA-MB-436 breast carcinoma growth inhibition, drug combinations, stronger effect = higher value
# [13] = growth inhibition of BT084 medulloblastoma cells, cell-based, ICGC_MB145, cisplatin and BGB IC40 combos (AID 1671461; in the data active means inhibition above about 80%;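 further: cells exposed to drugs for 96 hours; 0% = vehicle DMSO and 100% = high DMSO full killing control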); settings: drug combinations, stronger effect = higher value
# [14] = growth inhibition of RCMB18 medulloblastoma cells, cell-based, cisplatin and BGB IC40 combos (AID 1671462; in the data active means inhibition above about 80%;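 further: cells exposed to compound for four days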); settings: stronger effect = higher value
# [15] = growth inhibition of CRL1545 osteosarcoma cells, cell-based, cisplatin and BGB IC20 combos (AID 1671464; in the data active means inhibition above about 80%;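 further: cells exposed to compound for 96 hours before readout; 0% = vehicle DMSO and 100% = high DMSO killing control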); settings: stronger effect = higher value
# [16] = measured here: with BGB IC20 combination, at 0.5 µM
# [17] = measured here: with cisplatin IC20 combination, at 0.5 µM
smiles,measurement,setting,value
CN(C)Cc1ccc(-c2nc3cccc4c3n2CCNC4=O)cc1,AC50,[1],18.7 µM (active)
same,outcome,[2],inactive
same,outcome,[3],inactive
same,fold change,"[4]; stronger effect = lower value, cell number ratio, induced over uninduced",0.89 (inactive)
same,fold change,[4]; measured here: relative caspase fold change +Dox/-Dox,1.02
same,cell count,"[4]; measured here: total cells with miR-34 induction, stronger effect = lower value",6740
same,cell count,[4]; measured here: total cells without miR-34 induction,7560
same,SSMD,[5],-0.246
same,cell count,[5],7430
same,plate-normalised HSF1 focus index,[5],0.994 (inactive)
same,z-score,"[6]; MELAS cybrid survival, CellTiter-Glo 48 h, stronger effect = higher value",-0.319 (inactive)
same,z-score,"[6]; Rieske KO mouse fibroblast survival, CellTiter-Glo 72 h",-0.0135
same,viability,"[7]; at 0.000305 µM, OCI-C5x cells, with rucaparib 10 µM, 100% = cells with rucaparib alone",114% (inactive)
same,viability,"[7]; at 0.000305 µM, OCI-C5x cells, without rucaparib",127% (inactive)
same,viability,"[7]; at 0.000305 µM, OCI-P5x cells, with rucaparib 20 µM, 100% = cells with rucaparib alone",98.3% (active)
same,viability,"[7]; at 0.000305 µM, OCI-P5x cells, without rucaparib",118% (inactive)
same,viability,"[7]; at 0.00122 µM, OCI-C5x cells, with rucaparib 10 µM, 100% = cells with rucaparib alone",111% (inactive)
same,viability,"[7]; at 0.00122 µM, OCI-C5x cells, without rucaparib",142% (inactive)
same,viability,"[7]; at 0.00122 µM, OCI-P5x cells, with rucaparib 20 µM, 100% = cells with rucaparib alone",98.2% (active)
same,viability,"[7]; at 0.00122 µM, OCI-P5x cells, without rucaparib",119% (inactive)
same,viability,"[7]; at 0.00488 µM, OCI-C5x cells, with rucaparib 10 µM, 100% = cells with rucaparib alone",109% (inactive)
same,viability,"[7]; at 0.00488 µM, OCI-C5x cells, without rucaparib",121% (inactive)
same,viability,"[7]; at 0.00488 µM, OCI-P5x cells, with rucaparib 20 µM, 100% = cells with rucaparib alone",102% (inactive)
same,viability,"[7]; at 0.00488 µM, OCI-P5x cells, without rucaparib",115% (inactive)
same,viability,"[7]; at 0.0195 µM, OCI-C5x cells, with rucaparib 10 µM, 100% = cells with rucaparib alone",110% (inactive)
same,viability,"[7]; at 0.0195 µM, OCI-C5x cells, without rucaparib",128% (inactive)
same,viability,"[7]; at 0.0195 µM, OCI-P5x cells, with rucaparib 20 µM, 100% = cells with rucaparib alone",97% (active)
same,viability,"[7]; at 0.0195 µM, OCI-P5x cells, without rucaparib",111% (inactive)
same,viability,"[7]; at 0.0781 µM, OCI-C5x cells, with rucaparib 10 µM, 100% = cells with rucaparib alone",112% (inactive)
same,viability,"[7]; at 0.0781 µM, OCI-C5x cells, without rucaparib",136% (inactive)
same,viability,"[7]; at 0.0781 µM, OCI-P5x cells, with rucaparib 20 µM, 100% = cells with rucaparib alone",89.9% (active)
same,viability,"[7]; at 0.0781 µM, OCI-P5x cells, without rucaparib",107% (inactive)
same,viability,"[7]; at 0.313 µM, OCI-C5x cells, with rucaparib 10 µM, 100% = cells with rucaparib alone",117% (inactive)
same,viability,"[7]; at 0.313 µM, OCI-C5x cells, without rucaparib",118% (inactive)
same,viability,"[7]; at 0.313 µM, OCI-P5x cells, with rucaparib 20 µM, 100% = cells with rucaparib alone",88.6% (active)
same,viability,"[7]; at 0.313 µM, OCI-P5x cells, without rucaparib",101% (inactive)
same,viability,"[7]; at 1.25 µM, OCI-C5x cells, with rucaparib 10 µM, 100% = cells with rucaparib alone",109% (inactive)
same,viability,"[7]; at 1.25 µM, OCI-C5x cells, without rucaparib",121% (inactive)
same,viability,"[7]; at 1.25 µM, OCI-P5x cells, with rucaparib 20 µM, 100% = cells with rucaparib alone",88.7% (active)
same,viability,"[7]; at 1.25 µM, OCI-P5x cells, without rucaparib",92.1% (active)
same,viability,"[7]; at 5 µM, OCI-C5x cells, with rucaparib 10 µM, 100% = cells with rucaparib alone",120% (inactive)
same,viability,"[7]; at 5 µM, OCI-C5x cells, without rucaparib",114% (inactive)
same,viability,"[7]; at 5 µM, OCI-P5x cells, with rucaparib 20 µM, 100% = cells with rucaparib alone",78.4% (active)
same,viability,"[7]; at 5 µM, OCI-P5x cells, without rucaparib",83.9% (active)
same,inhibition,"[8]; at 0.5 µM, stronger effect = higher value",-24.1% (inactive) and -21.5% (inactive)
same,inhibition,"[8]; measured here: combination with BGB IC20, at 0.005 µM",-9.73% and -22%
same,inhibition,"[8]; measured here: combination with BGB IC40, at 0.005 µM",64% and -31.1%
same,inhibition,"[8]; measured here: combination with BGB IC40, at 0.05 µM",-13% and -56%
same,inhibition,"[8]; measured here: combination with cisplatin, at 0.5 µM, stronger effect = higher value",-37.5% and -16.8%
same,inhibition,"[8]; measured here: combination with cisplatin, at 5 µM, stronger effect = higher value",-29.7% and -74.4%
same,inhibition,"[9]; BGB combo, at 5 µM",-26.8% and -18.6%
same,inhibition,[9]; at 0.5 µM,-1.23% (inactive) and -27.1% (inactive)
same,inhibition,"[9]; cisplatin combo, at 5 µM",6.93% and -10.3%
same,inhibition,[9]; [16],-13.1% and -21.5%
same,inhibition,[9]; [17],15.7% and -26.9%
same,inhibition,"[9]; single agent, at 5 µM",-4.63% and 68.3%
same,inhibition,"[10]; BGB IC20 combo, at 0.005 µM",-1.21% and 16.5%
same,inhibition,"[10]; BGB IC40 combo, at 0.005 µM",-19.6% and -25.1%
same,inhibition,"[10]; BGB IC40 combo, at 0.05 µM",-33.7% and -42.1%
same,inhibition,[10]; at 0.5 µM,-15.4% (inactive) and -23.9% (inactive)
same,inhibition,"[10]; cisplatin combo, at 0.05 µM",-40.7% and -47.2%
same,inhibition,"[10]; cisplatin combo, at 0.5 µM",-18.6%
same,inhibition,"[10]; cisplatin combo, at 5 µM",-4.49% and -37.9%
same,inhibition,"[10]; measured here: 5 uM single agent, at 5 µM",-23% and -7.92%
same,inhibition,[11]; at 0.5 µM,17.4% (inactive) and -2.96% (inactive)
same,inhibition,"[11]; measured here: with BGB IC20, at 0.5 µM",58.8% and -16.5%
same,inhibition,"[11]; measured here: with BGB IC20, at 5 µM",10.8% and 1.62%
same,inhibition,"[11]; measured here: with cisplatin IC20, at 0.5 µM",-2.97% and 1.8%
same,inhibition,"[11]; measured here: with cisplatin IC20, at 5 µM",2.38% and -10.9%
same,inhibition,"[11]; single agent, at 5 µM",7.8% and -6.63%
same,inhibition,[12]; at 0.5 µM,-0.12% (inactive) and 3.53% (inactive)
same,inhibition,"[12]; measured here: BGB combination, at 0.5 µM",-12.4% and -11.3%
same,inhibition,"[12]; measured here: BGB combination, at 5 µM",-14% and -5.01%
same,inhibition,"[12]; measured here: cisplatin combination, at 0.5 µM",2.29% and 7.08%
same,inhibition,"[12]; measured here: cisplatin combination, at 5 µM",-4.32% and 2.44%
same,inhibition,[13]; at 0.5 µM,-6.05% (inactive) and -22.2% (inactive)
same,inhibition,"[13]; cisplatin combination, at 0.5 µM",-18.4% and -65.7%
same,inhibition,"[13]; cisplatin combination, at 5 µM",-58.6% and -32.7%
same,inhibition,"[13]; measured here: BGB IC40 combination 0.05 uM, at 0.05 µM",-19.6% and 43.4%
same,inhibition,"[13]; single agent, at 5 µM",-6.92% and -7.26%
same,inhibition,[14]; at 0.5 µM,-9.62% (inactive) and -41.4% (inactive)
same,inhibition,"[14]; cisplatin combo, at 5 µM",-40.6% and -33.3%
same,inhibition,"[14]; measured here: BGB IC40 combination, at 0.05 µM",-1.87% and -3.35%
same,inhibition,"[14]; measured here: combination with cisplatin, at 0.5 µM",-15.6% and -104%
same,inhibition,"[14]; single agent, at 5 µM",-19.5% and -24.5%
same,inhibition,[15]; at 0.5 µM,4.03% (inactive) and 11.8% (inactive)
same,inhibition,[15]; [16],-8.48% and 3.96%
same,inhibition,[15]; [17],8.84% and 14.3%
same,inhibition,"[15]; single agent, at 0.05 µM",17.2% and 13.3%
same,inhibition,"[15]; single agent, at 5 µM",-17.9% and -17.8%
